# Screening results deposited in PubChem by several laboratories.
# Jurkat NFkB inh = inhibitors of induced NF-kB luciferase reporter, primary screen, TCR NF-kB activation inhibitor project, cell-based, luminescence, uHTS; Jurkat, PMA/ionomycin-induced NF-kB luciferase reporter; inhibition, % at 4 µM; 0.53% of 330,000 active; AID 435003, 2010; in the data active = inhibition above about 50%
# GalR3 antagonist = GalR3 antagonists in HEK293 cells, primary screen, cell-based, fluorescence readout | 0.44% of 360,000 active | HEK293 GalR3-CNG cAMP membrane potential fluorescence; galR3 body fused to GalR1 C-terminus | inhibition, % at 3 µM | AID 651719, 2012 | Galanin receptor type 3 (Homo sapiens), O60755;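 active = inhibition above the screen-wide average plus 3 SD, cut at about 13% in these data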;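 also: forskolin and galanin both at EC90 stimulate the cells; cAMP rise reported by CNG channel membrane potential dye signal; 0% = forskolin plus galanin with DMSO and 100% = forskolin alone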
# Target sequence (O60755 1-299 limits assumed): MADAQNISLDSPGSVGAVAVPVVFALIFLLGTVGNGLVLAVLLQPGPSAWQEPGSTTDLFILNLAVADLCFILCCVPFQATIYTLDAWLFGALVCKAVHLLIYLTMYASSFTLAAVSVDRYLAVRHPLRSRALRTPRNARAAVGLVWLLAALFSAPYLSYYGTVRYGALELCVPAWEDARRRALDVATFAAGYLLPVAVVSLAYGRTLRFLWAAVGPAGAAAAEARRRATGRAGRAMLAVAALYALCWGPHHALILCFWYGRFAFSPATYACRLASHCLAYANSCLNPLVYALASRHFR
# 697 NFkB inh = inhibitors of PMA/ionomycin-induced NF-kB reporter, 697 cells, primary screen, B-cell NF-kB inhibitor project, cell-based, luminescence, uHTS; 0.33% of 330,000 active; 697 B-cell NF-kB luciferase reporter, 16 h; inhibition, % at 4 µM; AID 435022, 2010; in the data active = inhibition above about 35%
# NR2F2 inh = NR2F2 transcriptional activity inhibitors, primary screen, cell-based, luciferase reporter, HEK293T, luminescence; COUP transcription factor 2 (Homo sapiens), P24468; HEK293T NGFI-A luciferase reporter; inhibition, % at 8.6 µM; 0.7% of 370,000 active; AID 686940, 2013;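 active = inhibition above a per-plate cutoff, mean inhibition of test wells between control levels plus 3 SD, cut at about 38% in these data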;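 also: cells cotransfected with COUP-TFII expression vector driving the NGFI-A reporter; 0% = median of COUP-TF2 test wells and 100% = reporter-only cells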
# Target sequence (P24468 whole entry, looked up): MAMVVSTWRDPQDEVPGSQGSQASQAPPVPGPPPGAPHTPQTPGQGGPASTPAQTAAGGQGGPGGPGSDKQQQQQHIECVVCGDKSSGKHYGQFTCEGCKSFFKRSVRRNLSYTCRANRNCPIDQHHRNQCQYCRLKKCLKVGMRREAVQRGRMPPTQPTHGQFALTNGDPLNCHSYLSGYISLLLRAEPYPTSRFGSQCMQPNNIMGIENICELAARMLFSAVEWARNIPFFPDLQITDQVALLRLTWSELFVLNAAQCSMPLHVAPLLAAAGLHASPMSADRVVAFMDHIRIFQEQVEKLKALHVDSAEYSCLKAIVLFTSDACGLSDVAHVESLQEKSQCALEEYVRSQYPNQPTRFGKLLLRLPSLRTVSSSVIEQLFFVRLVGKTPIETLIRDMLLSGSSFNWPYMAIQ
# Gli-Sufu block = Gli-Sufu pathway antagonists, primary screen, luciferase luminescence, Sufu-KO-LIGHT cells, uHTS; Sufu-KO-LIGHT fibroblasts, Gli luciferase reporter luminescence; 0.74% of 340,000 active; inhibition, % at 5 µM;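 active = inhibition above about 55%, limit read from the data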;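 also: 0% = DMSO-treated cells and 100% = wells with medium but no cells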
# Gli antag conf = Gli-SUFU pathway antagonists, confirmation, single concentration, luciferase luminescence, Sufu-KO-LIGHT cells. shares compounds with Gli-Sufu block. 40% of 2,500 active. Gli luciferase reporter. inhibition, % at 5 µM;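 active = mean inhibition at 5 µM reaching about 45%, limit read from the data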;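 also: plate controls were DMSO-treated cells for no effect and wells lacking cells for full effect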
# Gli cytotox = cytotoxicity in Sufu-KO-LIGHT cells, confirmation, cytotoxicity control for Gli-SUFU antagonist project, cell-based, ATP luminescence, single concentration; shares compounds with Gli-Sufu block; cytotoxicity, % at 5 µM; 32% of 2,500 active;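 active = mean cytotoxicity at 5 µM above about 25%, limit read from the data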;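 also: cells exposed to compound overnight for roughly 16 to 18 hours; plate controls were DMSO wells with cells for no effect and medium without cells for full effect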
# Wnt3a counter = Wnt3a reporter signal inhibition, confirmation, counter-screen for Gli-SUFU antagonist project, Wnt-LIGHT cells, luminescence, single concentration | AID 651995, 2013 | inhibition, % at 6.25 µM | 20% of 2,500 active | Wnt3a-driven luciferase reporter | shares compounds with Gli-Sufu block;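 active = mean inhibition above about 25%, limit read from the data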
# Starred values were filed as active, the others as inactive; · = no result given. Sampled rows, rich in hits. Any-hit rate of the full collection: about 2%.
SMILES,Jurkat NFkB inh,GalR3 antagonist,697 NFkB inh,NR2F2 inh,Gli-Sufu block,Gli antag conf,Gli cytotox,Wnt3a counter
Cc1ccc(NC(=O)/C=C/c2ccc([N+](=O)[O-])s2)cc1,6.4,-3.0,19.9,-13.0,17.8,·,·,·
COc1ccc(CCNc2ncnc3[nH]ncc23)cc1OC,4.8,-2.3,-15.3,26.6,7.7,·,·,·
CN1CCc2c(sc3c2c(=O)n(-c2ccccc2)c2nnc(SCc4ccc(Cl)cc4)n32)C1,3.4,-0.5,5.3,14.3,51.3,24.6,15.2,-23.6
Cc1cccnc1NC(=O)c1ccc(Cl)c(S(=O)(=O)N2CCCCCC2)c1,-14.1,-2.2,-16.9,29.0,83.8*,5.2,7.8,-13.4
CC(C)(C)c1ccc(C(=O)CC(=O)c2cc(Cl)ccc2O)cc1,9.5,-5.1,-65.0,-14.2,-61.4,·,·,·
CC(C)CNS(=O)(=O)c1ccc(CCC(=O)N2CCN(Cc3ccccc3)CC2)cc1,-3.1,-6.6,-26.4,-11.3,6.4,·,·,·
COc1ccc(N2CCN(C3CC(=O)N(C)C3=O)CC2)cc1 (stereo not given),10.7,-2.2,6.6,2.8,67.0*,25.2,0.9,8.9
CCN(CC(=O)NCc1cccs1)C(=O)/C=C/c1cc(Br)ccc1OC(F)F,1.2,-7.4,25.6,8.0,53.5,35.2,13.2,-7.7
CC1CN(C(=O)c2cccc(S(=O)(=O)N3CCN(c4ccc(F)cc4)CC3)c2)CC(C)O1 (stereo not given),8.4,-2.4,-14.3,3.1,15.5,·,·,·
COc1ccc(N(CC(=O)NCCC2=CCCCC2)S(=O)(=O)c2ccccc2)cc1,-5.2,-0.8,-18.8,6.4,57.3*,21.6,21.1,-22.7
CCOC(=O)C1=NOC(C(=O)Nc2cc(C)cc(C)c2)(C(=O)C2CC2)C1 (stereo not given),·,·,·,6.8,·,·,·,·
Cn1c(=N)n(CC(=O)c2ccc(F)cc2)c2ccccc21,-1.3,-8.8,-158.7,5.3,-50.0,·,·,·
CC1CN(CCOc2cccc(Oc3ccccc3)c2)CC(C)O1 (stereo not given),-1.4,-12.2,-22.0,13.0,52.1,14.5,14.0,-8.7
COc1cc2c(c(OC)c1OC)-c1ccc(SC)c(=O)cc1C(N)CC2 (stereo not given),·,3.0,·,-70.1,56.0*,55.3*,62.8*,-2.9
Cc1ccc(CNC(=O)C(=O)NCC2OCCN2S(=O)(=O)c2ccc(C)cc2)cc1 (stereo not given),1.6,-3.7,-15.6,19.5,-4.2,·,·,·
CCCCNC(=O)C[C@@H]1C(=O)N2CCCC3=C2[C@@]1(C(=O)OC)CCCC3,·,·,·,2.0,·,·,·,·
CC1CCN(S(=O)(=O)c2ccc(NC(=O)c3ccncc3)cc2)CC1,24.0,-6.5,-70.1,26.9,16.4,·,·,·
CC(=O)N1CCN(C(=O)CSc2nc3cccnc3n2C)CC1,·,·,·,-0.5,·,·,·,·
CCc1c(C)nc2ncnn2c1N1CCN(S(=O)(=O)c2ccc(OC)cc2)CC1,24.3,-4.8,-43.0,9.7,60.1*,47.0*,25.9*,14.3
c1ccc(-c2cn(-c3ccccc3)c3[n+]2CCCS3)cc1,7.5,2.9,-20.0,3.9,68.2*,68.7*,33.4*,33.4*
CCCCNc1c(-c2ccc(OC)c(Sc3ccc(OC)cc3)c2)nc2ccccn12,-3.9,·,-23.9,·,53.7,57.2*,25.9*,3.5
Cn1c(Cc2cccs2)nnc1SCC(=O)Nc1ccc2c(c1)OCCO2,·,·,·,-18.3,·,·,·,·
BrC(=C\c1ccccc1)/C=N/Nc1nc2ccccc2[nH]1,-13.0,1.3,-35.2,-39.0,50.5,-11.4,3.2,-142.0
COC(=O)NCC(c1ccco1)N1CCN(c2ccc(F)cc2)CC1 (stereo not given),3.2,0.5,7.0,0.2,51.8,14.0,8.8,-25.5
Cc1cc(NC(=O)COc2ccccc2C)ccc1NC(=O)c1cccs1,21.9,-7.7,9.0,0.7,50.9,12.2,0.4,-48.1
SMILES,Jurkat NFkB inh,GalR3 antagonist,697 NFkB inh,NR2F2 inh,Gli-Sufu block,Gli antag conf,Gli cytotox,Wnt3a counter
CCOC(=O)NC1CCc2cc(OC)c(OC)c(OC)c2-c2ccc(OC)c(=O)cc21 (stereo not given),·,4.9,·,-75.3,63.2*,56.7*,56.9*,9.0
O=C(NCCc1ccccc1)OCc1cn(-c2ccc(F)c(F)c2)nn1,·,·,·,0.7,·,·,·,·
COc1ccc(-n2cc(-c3ccccc3)nc2SC)cc1,-60.1,1.5,-58.0,-17.6,-63.8,·,·,·
COC(=O)C1CCCCN1C(=O)c1cc(COc2cccc3cccnc23)on1 (stereo not given),3.4,1.1,-23.3,-8.8,5.9,·,·,·
Cc1ccc(-n2c(SCC(=O)c3ccc(O)c(O)c3)nnc2-c2ccccc2)cc1,·,·,·,-0.7,·,·,·,·
CC1(C)CC(=O)c2c(noc2-c2ccccc2)C1,-2.1,-2.2,-26.8,-18.4,75.2*,19.7,28.4*,-47.4
COCCN(Cc1cc2cc3c(cc2nc1Cl)OCO3)C(=O)Nc1ccc(OC)cc1,5.5,-5.1,-35.8,-1.6,54.8,29.0,-1.1,-19.7
Cc1nn(Cc2ccc(Cl)cc2)c(C)c1NC(=O)Cn1nc([N+](=O)[O-])c(Cl)c1C,-12.9,6.4,-4.8,-11.2,50.9,10.0,8.3,11.7
CC(Cl)C(=O)N1CCC(C(=O)NC2CCCc3ccccc32)CC1 (stereo not given),·,·,·,-25.9,·,·,·,·
CCCCCN1CCCCC(NC(=O)c2cc(OC)c(OC)c(OC)c2)C1=O (stereo not given),·,·,·,15.3,·,·,·,·
COc1ccc(N2CCN(C(=O)NCc3ccc(OC)c(Cl)c3)CC2)cc1,6.1,-0.8,7.0,12.4,56.4*,24.8,8.9,-8.4
CC(=O)OCc1cc(-c2nc3ccccc3[nH]c2=O)nn1-c1ccc(Cl)cc1,-3.5,-8.6,12.8,13.6,51.9,11.0,1.6,-28.0
Cc1ccc(C(=O)Nc2ccc3c(c2)OCCO3)cc1,-47.8,-1.8,-221.0,5.8,-8.9,·,·,·
Cc1nn(C(C)(C)C)c(OC(=O)c2ccco2)c1Sc1ccccc1,-1.8,-4.1,18.4,17.4,92.4*,35.7,4.3,0.2
O=C(Nc1ccccc1[N+](=O)[O-])NC1CCCCN(Cc2ccc(Cl)cc2)C1=O (stereo not given),·,·,·,14.3,·,·,·,·
Cc1ccsc1CNc1ncnc2ccc(-c3c(C)noc3C)cc12,-6.9,-2.4,24.5,-80.4,53.2,61.8*,25.4*,-3.3
